In ChEMBL document CHEMBL3988442, “University of Dundee, Small-Polar-MMV Screening Library” (2021):
About 13,000 (27%) of roughly 48,000 compounds showed an effect of 50% or more. The list shows a part of the results.

System: Wolbachia pipientis
Test: Anti-Wolbachia Cell-Based Screen
Type: functional
Parameters: scale not given: in the data most compounds retested in dose-response had high values
Settings: 5 µM

Going from `CC[C@H]1CN(S(=O)(=O)c2ccc(OC)cc2)CC[C@H]1CC(=O)O` to `COc1ccc(S(=O)(=O)N2CCC(O)(CN(C)C)C2)cc1` (configuration not stated), the “Percent Effect” value rises from 6.997% to 122.7%.

Going from `CN(C)CC1(O)CCN(S(=O)(=O)c2ccc(F)c(F)c2)C1` (configuration not stated) to `CN(C)CC1(O)CCN(S(=O)(=O)c2ccc(Cl)cc2)C1` (configuration not stated), the “Percent Effect” value rises from -14.25% to 106.4%.

Going from `COc1cccc(S(=O)(=O)N2CCC(O)(CN(C)C)C2)c1` (configuration not stated) to `CN(C)CC1(O)CCN(S(=O)(=O)c2cccc(F)c2)C1` (configuration not stated), the “Percent Effect” value rises from -4.6% to 142.4%.

Compared with `Cc1ccc(S(=O)(=O)N2CCC3(CC(C(=O)NCC4CC4)=NO3)C2)cc1` (configuration not stated), `Cc1ccc(S(=O)(=O)N2CCC(O)(CN(C)C)C2)cc1` (configuration not stated) is higher in “Percent Effect” value: -17.63% for the first, 128.7% for the second.

First: CCOC1COC2(CCN(S(=O)(=O)c3cccc(F)c3)CC2)C1 (configuration not stated)
Second: O=S(=O)(c1cccc(F)c1)N1C[C@@H]2CC[C@H](C1)N(Cc1ccccc1)C2
The “Percent Effect” value of the first is lower: -12.88% for the first, 7.587% for the second.

Going from `CN(C)CC1(O)CCN(S(=O)(=O)c2ccc(F)cc2)C1` (configuration not stated) to `CCS(=O)(=O)N1CCC[C@]2(C(=O)N(C)C)CN(c3ccccn3)C[C@@H]2C1.O=C(O)C(F)(F)F`, the “Percent Effect” value rises from -17.25% to -14.88%.

Compared with `CC(C)(C)C(O)CN1CCN(CC(=O)NCC(F)(F)F)CC1` (configuration not stated), `COCCN1CCO[C@H]2CCN(C(=O)c3cccs3)CC[C@@H]21.O=C(O)C(F)(F)F` is higher in “Percent Effect” value: 8.391% for the first, 9.308% for the second.

Compared with `COc1ccc(CCNC(=O)C2CCOC2)c(Cl)c1` (configuration not stated), `CC(c1ccc(C(=O)NCCc2nc(N)cc(O)n2)o1)N1CCCCC1` (configuration not stated) is higher in “Percent Effect” value: -19.93% for the first, 6.141% for the second.

Compared with `O=S(=O)(CCNCc1ccc(Cl)cc1)N1CCOCC1`, `Cn1c(-c2cccs2)nn(CCNS(=O)(=O)c2ccccc2Cl)c1=O` is higher in “Percent Effect” value: -1.046% for the first, 11.66% for the second.

Compared with `CN(C)CCN1C(=O)CO[C@@H]2CN(c3ncc(F)cn3)C[C@H]21`, `CN(C)CCN1C[C@@H]2OCCN(Cc3cnn(C)c3)[C@@H]2C1` is lower in “Percent Effect” value: -1.223% for the first, -15.62% for the second.

Compared with `Cl.Cn1ccnc1CNC(=O)c1ccnc(C2CCNCC2)c1`, `Cl.Cn1ccnc1CNC(=O)c1cnc(C2CCNCC2)cn1` is lower in “Percent Effect” value: 112.8% for the first, 74.03% for the second.

Compared with `Cn1ccnc1CNC(=O)Nc1ccc(OC2CCC2)c(F)c1`, `Cc1c(NC(C)C(C)C)cccc1C(=O)NCc1nccn1C` (configuration not stated) is lower in “Percent Effect” value: 1.11% for the first, -7.954% for the second.

First: Cn1ccnc1SCCNC(=O)c1c[nH]nc1C1CCCCC1
Second: Cn1cc(-c2ccnc(NCC3CCCCO3)n2)cn1 (configuration not stated)
The “Percent Effect” value of the first is lower: -10.23% for the first, -0.1287% for the second.

First: CC(C)N(Cc1nccn1C)C(=O)c1cnc(O)cn1
Second: Cc1cnn(CC(C)NCc2nc(-c3ccco3)no2)c1 (configuration not stated)
The “Percent Effect” value of the first is lower: -3.4% for the first, 2.799% for the second.

Going from `COCCCC(=O)Nc1cc(Cl)c(Cl)cn1` to `N#Cc1cccc(Cl)c1NCCc1n[nH]c(=O)[nH]1`, the “Percent Effect” value rises from -20.73% to -15.54%.

Going from `O=C(c1scc2c1OCCO2)N1CCOC(Cc2cccc(F)c2)C1` (configuration not stated) to `CC(=O)N1CCO[C@@H]2CN(C(=O)c3ccc4ncccc4c3)CC[C@@H]2C1.O=C(O)C(F)(F)F`, the “Percent Effect” value rises from -18.9% to -0.4432%.

Compared with `Cc1noc(-c2cnc(NC3CC3)nc2-c2ccco2)c1C`, `Cc1noc(-c2cnc(NC(C)C)nc2-c2ccco2)c1C` is higher in “Percent Effect” value: 112.5% for the first, 118.1% for the second.

Compared with `Cc1nn(C)c2nc(-c3ccccn3)nc(NC[C@@H]3CCCO3)c12`, `Cc1noc(-c2cnc(NCC3CCCO3)nc2-c2ccco2)c1C` (configuration not stated) is higher in “Percent Effect” value: -8.15% for the first, 115.5% for the second.

Compared with `Cc1cnn(CC(C)NCc2csc(-c3ccco3)n2)c1` (configuration not stated), `CC(Cc1cn(CCc2nc(N)cc(O)n2)nn1)c1ccccc1` (configuration not stated) is higher in “Percent Effect” value: 6.093% for the first, 116.8% for the second.

Compared with `Cc1cc(C)c2nc(CN3CCC(N4CCOC4=O)CC3)cc(O)c2c1`, `CC(C)CCN1CCN(c2ncnc3nc(N)ccc23)CC1` is higher in “Percent Effect” value: -3.092% for the first, 6.537% for the second.

Compared with `COCCN(C)CCN1CC2(CCN(C3CCCNC3)CC2)OC1=O` (configuration not stated), `COCC(=O)N1CCC[C@]2(C(=O)N(C)C)CN(c3ccccn3)C[C@@H]2C1.O=C(O)C(F)(F)F` is lower in “Percent Effect” value: -6.573% for the first, -6.724% for the second.

Going from `Cc1c(C(=O)N2CCC2(C)C)nnn1-c1cccc2cnccc12` to `CN(CCn1ccc2ccccc21)C(=O)Cc1nnn[nH]1`, the “Percent Effect” value falls from 16.96% to -2.882%.

Going from `CN(C)C(=O)N1CCC[C@]2(C(=O)N(C)C)CN(c3ccccn3)C[C@@H]2C1.O=C(O)C(F)(F)F` to `CC(C)C(=O)N1CCC[C@]2(C(=O)N(C)C)CN(c3ccccn3)C[C@@H]2C1.O=C(O)C(F)(F)F`, the “Percent Effect” value falls from 123.8% to 109.6%.

Compared with `CCS(=O)(=O)N1CCC[C@]2(C(=O)N(C)C)CN(c3ncccn3)C[C@@H]2C1.O=C(O)C(F)(F)F`, `CCC(=O)N1CCC[C@]2(C(=O)N(C)C)CN(c3ccccn3)C[C@@H]2C1.O=C(O)C(F)(F)F` is higher in “Percent Effect” value: -12.08% for the first, 98.59% for the second.

Going from `O=C(O)C(F)(F)F.O=C(O)[C@]12CCCN(Cc3ccco3)C[C@H]1CN(c1ncccn1)C2` to `O=C(O)C(F)(F)F.O=C(O)C(F)(F)F.O=C(O)[C@]12CCCN(Cc3ccsc3)C[C@H]1CN(c1ccccn1)C2`, the “Percent Effect” value falls from 0.3269% to -13.21%.

Compared with `CN(C)C(=O)[C@]12CCCN(CC3CC3)C[C@H]1CN(c1ccccn1)C2.O=C(O)C(F)(F)F.O=C(O)C(F)(F)F`, `O=C(NC[C@H]1OC[C@@H]2CCN(C3CCOCC3)C[C@@H]21)c1ccncc1.O=C(O)C(F)(F)F.O=C(O)C(F)(F)F` is lower in “Percent Effect” value: 89.5% for the first, -8.097% for the second.

Compared with `COc1cccc(Cl)c1-c1cc(CN)ccc1F`, `C=C(C)COc1cccc(CNCCc2nc(N)cc(O)n2)c1` is higher in “Percent Effect” value: -5.951% for the first, 6.733% for the second.

Compared with `O=C(O)C(F)(F)F.O=C(c1cccs1)N1CC[C@@H]2CN(C3CCOCC3)CCO[C@@H]2C1`, `O=C(O)C(F)(F)F.O=C(O)C(F)(F)F.O=C(c1ccncc1)N1CC[C@@H]2CN(C3CCOCC3)CCO[C@@H]2C1` is higher in “Percent Effect” value: 103% for the first, 103.2% for the second.

Going from `O=C(O)C(F)(F)F.O=C(O)C(F)(F)F.c1csc(CN2CCO[C@@H]3CN(C4CCOCC4)C[C@@H]3C2)c1` to `Cc1ccc(CCNc2nc(-c3ccncc3)nc3c2CCNCC3)o1`, the “Percent Effect” value rises from -1.995% to -0.1721%.

Compared with `CC(Cc1cn(CCc2nnn[nH]2)nn1)c1ccccc1` (configuration not stated), `CC(Cc1cn(CCc2n[nH]c(=O)[nH]2)nn1)c1ccccc1` (configuration not stated) is higher in “Percent Effect” value: 103.4% for the first, 124.9% for the second.

First: CN(CCn1ccc2ccccc21)C(=O)Cc1n[nH]c(=O)[nH]1
Second: CC(Cc1ccc2c(c1)OCO2)c1cn(CCc2c[nH]cn2)nn1 (configuration not stated)
The “Percent Effect” value of the first is higher: 0.08952% for the first, -4.802% for the second.
